PubChem BioAssay AID1852 (Sanford-Burnham Center for Chemical Genomics, 2009)
In all, about 2,500 compounds went through this assay and about 1,100 (44%) were called active.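 The calls were made as follows: active = inhibition above 50% at 4 µM in the single-point screen; inactive = inhibition of 50% or less.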 The set was probably picked from earlier hits. The list shows a part of the results.

Assay: TNF-a-driven NF-kB reporter inhibitors, primary screen, selectivity assay for NOD1/NOD2 signaling inhibitor project, cell-based, HEK293T NF-kB-Luc, luminescence (AID 1852)
Details: TNF-a induced, 14 h, at 4 µM, active compounds read high

inhibition, active:
CC(=O)c1c(C)[nH]c(C(=O)COC(=O)c2cccc(S(=O)(=O)N(C)c3ccccc3)c2)c1C 84.9%, Cc1cc(C(=O)NC2CCCc3c2cnn3-c2ccc(C)c(C)c2)n(C)n1 (centres undefined) 74.6%, CC1(C)CC(N2CCN(C(c3ccccc3)c3ccccc3)CC2)=CC(=[N+]2CCCCC2)C1 80.1%, CN(C)S(=O)(=O)c1cccc(NC(=S)Nc2cccc3cnccc23)c1 62.5%, COc1ccc(Nc2ncnc3ccc(Br)cc23)cc1OC 64.4%, CCOc1cc(/C=C(/C#N)c2ccc(Cl)cc2)cc(Cl)c1OCC(=O)O 90.7%, O=C1NC(=O)/C(=C\c2ccccc2Oc2ccc(F)c(F)c2)S1 55.7%, Clc1ccccc1C1=Nn2c(nnc2-c2ccncc2)SC1 84.4%, CCc1cc(C(=O)NC2CCCN(Cc3ccccc3F)C2)n(C)n1 (centres undefined) 57.5%, COc1cc(NC(=O)c2ccccc2NS(=O)(=O)c2ccc(Cl)s2)cc(OC)c1 84.9%, CC(C)c1ccc(/C=C(\c2nc3ccccc3[nH]2)S(=O)(=O)c2ccccc2)cc1 107%, Cc1[nH]c(=O)c(C(=O)/C=C/c2ccccc2)c2c1CCCC2 92%, O=C(NCc1cccnc1)/C(=C\c1ccc(-c2cccc(Cl)c2)o1)S(=O)(=O)c1ccccc1 91.5%, N#Cc1cccc(NC(=O)COC(=O)c2ccccc2C(=O)c2ccc(Cl)c([N+](=O)[O-])c2)c1 83.2%, COc1ccc(-c2c[n+]3c(n2-c2ccc(C)cc2)CCCCC3)cc1 50.3%, CCCCn1c(SCC(=O)Nc2nnc(CC)s2)nc2c1c(=O)n(C)c(=O)n2C 51.6%, COc1ccc(NS(=O)(=O)c2ccc(N/N=C(\C)c3ccncc3)c([N+](=O)[O-])c2)cc1 51.9%, Cc1ccc(N=c2oc3cc(O)ccc3cc2C(N)=O)cc1 72.5%, c1csc(C2=Nn3c(nnc3-c3ccncc3)SC2)c1 90.9%, C[n+]1c2n(c3ccccc31)N=C(c1cc(C(C)(C)C)c(O)c(C(C)(C)C)c1)CS2 82.3%, COc1ccc(C)cc1NC(=O)C1CCN(S(=O)(=O)c2cccc3nonc23)CC1 94.5%, O=C(Nc1ccc(F)cc1)c1nc(S(=O)(=O)Cc2ccccc2)ncc1Cl 60.6%, Cc1ccc(N=Nc2ccc(O)c3ncccc23)cc1 96.9%, COc1cc(OC)nc(-n2ncc(Br)c(Br)c2=O)n1 105%, c1ccc2c(c1)ncn2-c1ccc(-c2ccnc(-c3ccncc3)n2)cc1 59.7%, COc1cccc(NC(=O)Nc2nc(-c3ccc(OC)c(OC)c3)cs2)c1 100%, COc1ccc2cc(C(N)=O)c(=Nc3ccc(C)cc3)oc2c1 62.3%, COc1ccccc1NC(=O)c1cc2cc(Br)ccc2cc1O 82.6%, CCN(CC)S(=O)(=O)c1cccc(NC(=O)Nc2cccc(C(F)(F)F)c2)c1 69%

inhibition, inactive:
CCn1c(SCC(=O)Nc2ccc(OC)cc2)nc2nc3c(cc2c1=O)CCCC3 -16.7%, Cc1ccc(Sc2ccc(/C=C3/C(=O)NN(c4ccccc4)C3=O)o2)cc1 -8.6%, CN(C)S(=O)(=O)c1cc(NC(=O)CSc2nn(-c3ccc(Cl)cc3)c(=S)s2)ccc1Cl -20.5%, CCc1cccc(NS(=O)(=O)c2csc(C(N)=O)c2)c1 23.5%, COc1ccccc1N1CCN(c2ncc(C(=O)N3CCN(c4cccc(Cl)c4)CC3)c3ccccc23)CC1 21.9%, CCCCCCCn1ccc(=N)cc1 20.9%, CC(C)c1ccc(-c2nc3ccccc3s2)cc1 14.5%, O=C(c1ccccc1)c1ccc2nc(-c3ccc(NC(=O)c4ccccc4Br)cc3)[nH]c2c1 11.7%, C/C=C/Cn1c(SCCCc2ccccc2)nc2c1c(=O)[nH]c(=O)n2C 5.5%, COc1ccc(NC(C)=O)cc1S(=O)(=O)Nc1ccc(OCc2ccccc2)cc1 33.1%, CCCCCn1c(=O)[nH]c2cc(C(=O)N3CCN(Cc4ccc5c(c4)OCO5)CC3)ccc2c1=O 34.6%, Cc1nc2c(-c3ccc(F)cc3)cnn2c(N)c1-c1ccccc1 -226%, Cc1ccc(-c2n[nH]c(=O)c3ccccc23)cc1S(=O)(=O)Nc1ccccc1 14.6%, COC(=O)c1ccccc1NC(=O)C1CCCN(S(=O)(=O)c2ccc(F)cc2)C1 (centres undefined) 21.7%, NC(=S)N=Nc1c(O)n(Cc2ccc(Br)cc2)c2ccccc12 -15.1%, COc1ccc(NC(=O)CN2CCc3ccccc3C2)c([N+](=O)[O-])c1 -10.5%, CSc1ncccc1C(=O)N1CCN(S(=O)(=O)c2cc(C)ccc2C)CC1 -21.1%, Cc1ccc(C(=O)c2cnc3cc4c(cc3c2S(=O)(=O)c2ccccc2)OCCO4)cc1 -56.6%, Brc1cccc(CSc2nnc(-c3ccncc3)o2)c1 44.3%, Cn1c(N2CCN(c3ccccn3)CC2)nc2c1c(=O)n(Cc1ccc(Cl)cc1)c(=O)n2C 17.7%, CN(Cc1ccc(Cl)cc1)C(=O)CCl 9.6%, COc1cc(CNc2ccc3[nH]c(=O)[nH]c3c2)ccc1OCc1ccccc1Cl 31.1%, Cc1cc(Cl)ccc1OCC(=O)Nc1ccccc1NS(=O)(=O)c1cccs1 21.7%, Cc1nc2ccc(NS(=O)(=O)c3ccc(F)c(C)c3)cc2[nH]1 42.8%, COc1cc(/C=C/C(=O)c2ccc(C)cc2)ccc1OCC#N 19.5%, COC(=O)Cc1[nH]n(-c2nc3ccccc3s2)c(=O)c1C(C)=Nc1ccc(OC)cc1 30.8%, Cc1ccccc1CN(CC(=O)Nc1cccc([N+](=O)[O-])c1)S(=O)(=O)c1ccc(Cl)cc1 -15.8%, Cc1nc(N2CCC(C)CC2)c2c(C)c(C(=O)Nc3cc(F)ccc3C)sc2n1 -61.2%, N#Cc1ccc(Cl)cc1NC(=O)CSc1nc2nc(-c3cccs3)cc(C(F)(F)F)c2c(=O)[nH]1 46.8%, COc1cc(C(=O)Nc2scc(-c3ccc(Br)cc3)c2C(=O)O)cc(OC)c1OC 21.5%
